Only some compounds are listed: those with a hit (about 0.84% of all), similar ones and a draw of the others.
NCOA2 inhibitor: human SRC2 (NCOA2) inhibition; Q15596; HEK293 GAL4-SRC2 luciferase reporter, luminescence; inhibition, % at 9 µM; actives 0.17% (n = 370,000); AID 651957;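 active means inhibition above the mean inhibition of all tested compounds plus 3 SD, set per campaign, cut at about 52% in these data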
NR5A2 inv ag: suppresses constitutive activity of human LRH-1. actives 0.13% (n = 360,000). inhibition, % at 3.6 µM. HEK293T StAR-luciferase reporter, LRH-1 transfected, 24 h. O00482;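 active means inhibition above the mean inhibition of all tested compounds plus 3 SD, cut at about 73% in these data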
SRC1 inh: human NCOA1 inhibition; Q15788; HEK293 GAL4-SRC1 luciferase reporter, luminescence; inhibition, % at 3.6 µM; actives 0.12% (n = 360,000);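 active means inhibition above the campaign mean plus 3 SD, with each screening campaign given its own cutoff, cut at about 60% in these data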
COUP-TFII inh: blocks human COUP-TFII nuclear receptor; P24468; HEK293T NGFI-A luciferase reporter, luminescence; inhibition, % at 8.6 µM; actives 0.7% (n = 370,000);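 active means inhibition above a per-plate cutoff, mean inhibition of test wells between control levels plus 3 SD, cut at about 38% in these data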;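 further: cells cotransfected with COUP-TFII expression vector driving the NGFI-A reporter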
Target sequence (P24468 whole entry, looked up): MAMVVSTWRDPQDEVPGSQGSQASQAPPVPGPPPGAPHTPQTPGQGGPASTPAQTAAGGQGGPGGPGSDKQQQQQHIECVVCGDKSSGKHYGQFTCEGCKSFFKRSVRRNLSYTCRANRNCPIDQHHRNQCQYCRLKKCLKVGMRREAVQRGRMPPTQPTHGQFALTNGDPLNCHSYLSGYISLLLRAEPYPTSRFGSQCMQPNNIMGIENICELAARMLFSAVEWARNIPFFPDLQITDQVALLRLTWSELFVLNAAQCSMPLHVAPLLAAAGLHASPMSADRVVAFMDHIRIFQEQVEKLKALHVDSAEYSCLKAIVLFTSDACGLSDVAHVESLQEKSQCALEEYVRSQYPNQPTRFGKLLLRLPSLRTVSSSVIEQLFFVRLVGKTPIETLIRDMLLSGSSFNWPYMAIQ
NCOA3 inh: inhibitors of human steroid receptor coactivator 3 (SRC3). Q9Y6Q9. AID 588352. actives 0.17% (n = 360,000). inhibition, % at 3.6 µM. HEK293 GAL4-SRC3 luciferase reporter, luminescence;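 active means inhibition above a per-campaign cutoff, the mean of all compounds plus 3 SD, cut at about 60% in these data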;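 further: higher means less SRC3-driven luciferase light from the GAL4 reporter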
VP16 Luc counter: VP16 inhibition counter-screen for COUP-TFII | shares compounds with COUP-TFII inh | HEK293 Gal4-VP16 luciferase reporter, luminescence | inhibition, % at 8.5 µM | actives 25% (n = 2,500) | AID 687007; in the data active means inhibition above about 13%
NR2F2 inh conf: COUP-TFII (NR2F2) inhibition, confirmation assay. shares compounds with COUP-TFII inh. HEK293 NGFI-A luciferase reporter, luminescence. inhibition, % at 8.5 µM. actives 45% (n = 2,500). AID 687008;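 active means mean inhibition over three repeats above a set limit taken from the earlier primary screen, cut at about 38% in these data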
Numbers stand for hits; - = inactive; . = not tested or not shown; ! = not active in a repeat.

SMILES | NCOA2 inhibitor | NR5A2 inv ag | SRC1 inh | COUP-TFII inh | NCOA3 inh | VP16 Luc counter | NR2F2 inh conf
CCN(CC)S(=O)(=O)c1ccc(C(=O)Nc2ccc(Cc3ccncc3)cc2)cc1 | - | - | - | 51 | - | - | 56
COCCC1CCCCN1C(=O)c1cc(COc2ccc(-n3cncn3)cc2)on1 (centres undefined) | - | - | - | 44 | - | - | 41
Cc1cc(C(=O)COC(=O)c2ccccc2O)c(C)n1CC1CCCO1 (centres undefined) | 89 | 91 | 90 | 97 | 88 | 89 | 105
CC(=NNC(=O)CSc1nnc(-c2ccccc2)n1-c1ccccc1)c1ccc2ccccc2c1 | - | . | . | - | . | . | .
CC(C)/C=C(/C(=O)c1ccc(Cl)cc1Cl)n1cncn1 | - | - | - | - | - | . | .
COCC1CCCCN1C(=O)c1cc(COc2ccc3ncccc3c2)on1 (centres undefined) | - | - | - | 44 | - | - | 57
Cc1ccc(C(C)C)c(OCc2ccc(C(=O)N/N=C/c3cccc(O)c3O)cc2)c1 | 73 | - | - | - | 65 | . | .
COc1ccc2cc3cc(C(=O)Nc4cc(OC)c(OC)c(OC)c4)oc3nc2c1 | - | - | 63 | 50 | - | - | -
CCCN(CCC)CCN1CCN(C(=O)[C@H](CCc2ccccc2)NC(=O)[C@H]2O[C@@H](n3cnc4c(N)ncnc43)[C@H](O)[C@@H]2O)CC1 | - | . | . | - | . | . | .
N#Cc1nc(N2CCCCC2)nc(N2CCOCC2)n1 | - | - | - | - | - | . | .
C=CCN1[C@@H](CC(C)C)COc2cc(F)ccc2S1(=O)=O | - | . | . | - | . | . | .
c1ccc(CN2CCN(c3ncccn3)CC2)cc1 | - | - | - | - | - | . | .
COc1cc(OC)c(N(C)S(=O)(=O)c2cccc(C(=O)OCC(=O)c3c[nH]c4ccccc34)c2)cc1Cl | - | - | - | 62 | - | - | 53
Nc1ccc(Nc2nc(-c3cc4ccccc4oc3=O)cs2)cc1 | - | - | - | - | - | . | .
COc1ccccc1CCC[C@@H](CCS(=O)(=O)C(C)C)CC1CCCCC1 | - | . | . | - | . | . | .
Cc1ccc(C)c(N2CCN(C(=O)CCS(=O)(=O)c3ccc4c(c3)NC(=O)CO4)CC2)c1 | - | - | - | 42 | - | - | -
COc1ccc2c(/C=C/c3cc[n+](C)cc3)c[nH]c2c1 | - | - | - | 38.2 | - | - | 38.9
O=C(O)c1ccc(N/N=C/c2ccc(C(F)(F)F)cc2)cc1 | - | - | - | - | - | . | .
Cc1c(C(=O)N2CCN(Cc3ccc4c(c3)OCO4)CC2)sc2ncnc(N3CCN(c4ccccc4)CC3)c12 | - | - | - | - | - | . | .
S=C1NC2=C(CCCC2=C2SCCS2)C(c2ccccc2)N1 (centres undefined) | - | - | - | 37 | - | - | -
CN(c1ccccc1C(=O)Nc1ccc(S(=O)(=O)N2CCCC2)cc1)S(C)(=O)=O | - | - | - | - | - | . | .
COC(=O)c1ccc2nc(Nc3nc4c(F)cc(F)cc4s3)sc2c1 | 53 | - | - | 66 | - | 26 | 82
CCN(CC)C(=O)O[C@H]1CC[C@@]23CCCN2C(=O)CCC[C@H]3[C@H]1C | . | . | . | - | . | . | .
CC(=O)c1cccc(NC(=O)CSc2ccc(-c3sc(C)nc3C)nn2)c1 | - | - | - | - | - | . | .
CC[n+]1ccc(/C=C/c2c[nH]c3ccccc23)cc1 | - | - | - | 50.7 | - | - | -
Cc1cccc(Oc2cc(NC(=O)c3ccccc3)cc([N+](=O)[O-])c2)c1 | - | - | - | 50 | - | - | -
CCCCCc1ccc(OCCOCCn2c[n+](C)c3ccccc32)c(CCCCC)c1 | . | - | - | . | - | . | .
Cc1cccc(Nc2ncnc3ccc(Br)cc23)c1 | - | - | - | 45 | - | - | -
CC(CCN1CCC(C(O)(c2ccccc2)c2ccccc2)CC1)Oc1cccc(Br)c1 (centres undefined) | - | . | . | - | . | . | .
Cc1ccccc1CNC(=S)OC1CCC12CCC(c1ccccc1)CC2 (centres undefined) | - | . | . | - | . | . | .

Screening results from PubChem BioAssay.
